Reference: PubChem BioAssay (NCATS)
Values joined by “and” are separate entries in the source; they are usually repeats but may differ in a detail not shown here. Identical values can stand only once. Results filed as inconclusive are left out. Where a call stands in place of a potency, no number is given. Some structures have more than one record in an assay (separate samples or runs), and their calls can disagree. Active and inactive are the calls of the source. Unless noted, calls come from the whole dose curve; as a rule, active = well fitted curve in the direction sought with a large enough effect; inconclusive = small, poorly fitted or top-dose-only effect, or another doubt; inactive = no such curve, though single readings can be large; an effect the other way counts as inactive or inconclusive.

What was measured:
[1] = biological target: Cytochrome P450 2C9 (Homo sapiens) (UniProt P11712); assay: qHTS Assay for Inhibitors and Substrates of Cytochrome P450 2C9 (AID 883); note: nearly all actives have a fitted effect of over 60% in size; note: potency is the fitted concentration of half-maximal effect
Cytochrome P450 2C9 (Homo sapiens), sequence (P11712 whole entry, looked up): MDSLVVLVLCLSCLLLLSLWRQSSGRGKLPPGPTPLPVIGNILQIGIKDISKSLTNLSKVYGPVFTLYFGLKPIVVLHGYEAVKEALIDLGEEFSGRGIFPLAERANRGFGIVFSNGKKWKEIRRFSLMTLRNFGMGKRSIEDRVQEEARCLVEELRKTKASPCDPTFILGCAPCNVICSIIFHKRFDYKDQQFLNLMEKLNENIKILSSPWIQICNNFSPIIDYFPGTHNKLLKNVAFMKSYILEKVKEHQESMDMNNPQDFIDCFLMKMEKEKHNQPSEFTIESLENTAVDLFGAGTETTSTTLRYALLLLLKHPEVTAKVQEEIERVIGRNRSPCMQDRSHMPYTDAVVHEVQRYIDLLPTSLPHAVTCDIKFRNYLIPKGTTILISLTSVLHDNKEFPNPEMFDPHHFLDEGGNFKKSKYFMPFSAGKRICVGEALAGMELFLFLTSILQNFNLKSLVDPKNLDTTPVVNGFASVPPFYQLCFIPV
Summary of the method: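 10nM CYP2C9 + 100uM Luciferin-H (=KM), 25mM KPO4; cpd 10 min 37C; NADPH regen, 60 min 37C; stop/detect with P450 Glo-Buffer 20 min; luminescence. Norm. to 57uM sulphaphenazole as full inhibition.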

[2] = biological target: Glutathione peroxidase 1 (Homo sapiens) (UniProt P07203); assay: Primary qHTS Assay for Inhibitors of Recombinant Selenoprotein Glutathione Peroxidase 1 (GPX1) (AID 1845191); note: nearly all actives have a fitted effect of over 65% in size
Glutathione peroxidase 1 (Homo sapiens), sequence (P07203 whole entry, looked up): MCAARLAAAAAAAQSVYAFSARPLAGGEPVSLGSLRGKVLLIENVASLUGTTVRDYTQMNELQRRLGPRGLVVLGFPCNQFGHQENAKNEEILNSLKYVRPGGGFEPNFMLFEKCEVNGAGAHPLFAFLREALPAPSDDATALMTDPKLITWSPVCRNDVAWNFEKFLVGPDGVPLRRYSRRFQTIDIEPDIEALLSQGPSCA
Summary of the method: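 GR-coupled assay: compounds preincubated 30 min at room temperature with GPX1, then reaction started with CHP; final 10 nM GPX1, 1 mM GSH, 0.5 mM CHP, 0.5 mM NADPH, 100 nM GR, 0.01% BSA, pH 7.5 Tris buffer. NADPH fluorescence (340/450 nm) read at 0 and 15 min.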

[3] = biological target: Phospholipid hydroperoxide glutathione peroxidase GPX4 (Homo sapiens) (UniProt P36969); assay: Primary qHTS Assay for Inhibitors of Recombinant Selenoprotein Glutathione Peroxidase 4 (GPX4) (AID 1845192); note: nearly all actives have a fitted effect of over 65% in size; note: potency is the fitted concentration of half-maximal effect
Phospholipid hydroperoxide glutathione peroxidase GPX4 (Homo sapiens), sequence (P36969 whole entry, looked up): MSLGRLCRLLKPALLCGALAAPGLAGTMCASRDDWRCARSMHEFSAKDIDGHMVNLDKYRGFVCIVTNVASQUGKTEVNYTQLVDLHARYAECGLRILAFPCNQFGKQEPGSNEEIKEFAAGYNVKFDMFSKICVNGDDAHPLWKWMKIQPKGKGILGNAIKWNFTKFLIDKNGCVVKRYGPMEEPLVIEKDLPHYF
Summary of the method: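 GR-coupled assay: recombinant GPX4 preincubated 30 min with compound at room temperature; final 200 nM GPX4, 1 mM GSH, 0.5 mM cumene hydroperoxide, 0.5 mM NADPH, 100 nM GR, 0.01% BSA, pH 7.5 Tris. NADPH fluorescence (340/450 nm) read at 0 and 15 min.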

[4] = biological target: Estrogen receptor (Homo sapiens) (UniProt P03372); assay: qHTS assay for small molecule agonists of estrogen receptor alpha signaling (AID 588514; calls by dose curve; note: nearly all actives have a fitted effect of over 70% in size)
Estrogen receptor (Homo sapiens), sequence (P03372 whole entry, looked up): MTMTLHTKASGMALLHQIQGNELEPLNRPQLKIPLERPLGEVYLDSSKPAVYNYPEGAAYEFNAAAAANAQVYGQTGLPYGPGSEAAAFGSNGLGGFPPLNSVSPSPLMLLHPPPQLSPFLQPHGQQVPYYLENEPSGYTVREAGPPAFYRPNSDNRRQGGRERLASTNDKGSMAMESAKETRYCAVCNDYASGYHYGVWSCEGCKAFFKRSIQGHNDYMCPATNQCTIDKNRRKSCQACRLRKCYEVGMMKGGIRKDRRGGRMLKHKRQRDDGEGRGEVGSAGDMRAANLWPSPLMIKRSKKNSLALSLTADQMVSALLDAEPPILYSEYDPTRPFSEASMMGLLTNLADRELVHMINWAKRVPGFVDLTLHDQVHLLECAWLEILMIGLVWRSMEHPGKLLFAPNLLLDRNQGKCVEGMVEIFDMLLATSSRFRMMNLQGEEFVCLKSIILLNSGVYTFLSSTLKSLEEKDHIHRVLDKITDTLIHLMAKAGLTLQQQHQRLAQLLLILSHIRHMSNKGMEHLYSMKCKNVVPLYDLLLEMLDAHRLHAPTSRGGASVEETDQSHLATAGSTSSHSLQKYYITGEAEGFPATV
Summary of the method: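 ER-alpha-UAS-bla GripTite HEK 293 cells in medium with 2% charcoal/dextran-treated FBS were treated with compound titrations at 37 C for 18 hrs; beta-lactamase reporter read by CCF4 fluorescence after 2 hrs at RT.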

[5] = biological target: Peroxisome proliferator-activated receptor gamma (Homo sapiens) (UniProt P37231); assay: qHTS assay for small molecule antagonists of peroxisome proliferator-activated receptor gamma signaling (AID 588537; active = well fitted inhibition curve with a large enough effect in the signal ratio, with a control signal flat, not every such curve was filed as active; the % refers to the signal ratio;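 note: reporter cells co-stimulated with 50 nM rosiglitazone agonist during compound treatment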)
Peroxisome proliferator-activated receptor gamma (Homo sapiens), sequence (P37231 whole entry, looked up): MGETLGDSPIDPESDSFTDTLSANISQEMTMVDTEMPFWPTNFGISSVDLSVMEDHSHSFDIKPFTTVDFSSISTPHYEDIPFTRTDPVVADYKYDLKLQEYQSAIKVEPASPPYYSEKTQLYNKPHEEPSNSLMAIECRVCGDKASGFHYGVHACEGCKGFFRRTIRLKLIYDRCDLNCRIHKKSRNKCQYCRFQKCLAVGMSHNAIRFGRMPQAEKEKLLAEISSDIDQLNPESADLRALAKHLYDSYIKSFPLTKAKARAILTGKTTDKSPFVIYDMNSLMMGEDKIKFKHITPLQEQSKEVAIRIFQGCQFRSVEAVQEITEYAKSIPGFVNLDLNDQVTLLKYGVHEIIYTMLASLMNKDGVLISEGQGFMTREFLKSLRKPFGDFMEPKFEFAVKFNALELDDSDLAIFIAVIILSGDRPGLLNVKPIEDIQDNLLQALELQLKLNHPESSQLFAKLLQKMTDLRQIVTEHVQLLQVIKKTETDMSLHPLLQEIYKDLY
Summary of the method: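 Step one: plate 3000 HEK293 UAS-bla cells per well in medium with 1% stripped serum and hold 6-6.5 h at 37 C. Step two: add compound and 50 nM agonist for 16 h. Step three: CCF4 loading, fluorescence read.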

[6] = qHTS assay for small molecule agonists of retinoid X receptor alpha signaling (AID 588544; calls by dose curve); conditions: HEK293T RXRa-UAS-bla, beta-lactamase reporter, 18 h; 530 nm emission
[7] = biological target: Retinoic acid receptor RXR-alpha (Homo sapiens) (UniProt P19793); assay: as above
Retinoic acid receptor RXR-alpha (Homo sapiens), sequence (P19793 whole entry, looked up): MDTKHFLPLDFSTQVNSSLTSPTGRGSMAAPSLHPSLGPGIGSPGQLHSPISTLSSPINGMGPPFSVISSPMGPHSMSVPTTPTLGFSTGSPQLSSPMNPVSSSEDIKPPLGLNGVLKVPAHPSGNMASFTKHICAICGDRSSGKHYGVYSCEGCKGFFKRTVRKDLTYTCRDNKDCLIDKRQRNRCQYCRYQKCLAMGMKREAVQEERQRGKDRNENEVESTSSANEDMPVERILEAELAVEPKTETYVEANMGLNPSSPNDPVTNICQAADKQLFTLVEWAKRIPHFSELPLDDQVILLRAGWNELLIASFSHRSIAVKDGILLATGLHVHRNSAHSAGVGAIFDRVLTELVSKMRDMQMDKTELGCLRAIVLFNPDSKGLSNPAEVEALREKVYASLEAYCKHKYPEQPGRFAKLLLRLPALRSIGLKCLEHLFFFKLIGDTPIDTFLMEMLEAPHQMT

[8] = qHTS assay for small molecule agonists of the antioxidant response element (ARE) signaling pathway (AID 651741; active = well fitted activation curve with a large enough effect in the signal ratio; the % refers to the signal ratio; note: potency is the fitted concentration of half-maximal effect)
Summary of the method: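 HepG2 ARE-bla cells plated at 2,000 cells/well and incubated 5 h at 37 C/5% CO2 received 23 nL compound in DMSO. After 16 h at 37 C, LiveBLAzer B/G FRET substrate was applied for 2 h at room temperature and fluorescence read.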

[9] = qHTS assay for small molecule activators of the nuclear factor-kappa B (NF-kB) signaling pathway (AID 651749; active = well fitted activation curve with a large enough effect in the signal ratio; the % refers to the signal ratio); conditions: NF-kB-bla ME-180 cells, beta-lactamase FRET ratio, 16 h; stronger effect = higher value
Summary of the method: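 Incubation lasted 16 hr at 37C in 5% CO2 after 23 nL compound addition to ME-180 NF-kB-bla cells. Activation appears as beta-lactamase-mediated FRET loss.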

[10] = Cell Viability - MRC5 (AID 434; calls by dose curve;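 note: potency is the fitted concentration of half-maximal effect; potency reflects cytotoxicity seen as loss of intracellular ATP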); conditions: MRC5 lung fibroblast viability, qHTS
Summary of the method: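 MRC5 normal human lung fibroblasts, 1500 cells/well, exposed to compound for 40 hr at 37 C. Cellular ATP was read by CellTiter-Glo luminescence; data normalized to DMSO and 100 uM tamoxifen, with AC50 from Hill fits.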

[11] = Cell Viability - NIH 3T3 (AID 541); conditions: NIH 3T3 cell viability, qHTS; activity change, negative = cytotoxicity: at 92.2 µM (top of the series); note: nearly all actives have a fitted effect of over 25% in size
Summary of the method: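 NIH 3T3 mouse embryo fibroblasts (1000 cells/well) were plated in complete medium and treated with compound for 40 hr at 37 °C. Viability was read as intracellular ATP by CellTiter-Glo luminescence; AC50 values came from Hill-equation fits of concentration-response data.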

[12] = MultiTox-Fluor Cytotoxicity Assay - LYMP1-001 - Live Cells (AID 947)
[13] = Cell Viability - LYMP2-004 (AID 966); note: nearly all actives have a fitted effect of over 65% in size
Summary of the method: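 Human lymphoblastoid cells (2500/well) in complete medium were treated with compounds for 24 hr at 37 C, then intracellular ATP was measured by CellTiter-Glo luminescence. AC50 values came from Hill-equation fits of concentration-response data.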

[14] = Cell Viability - LYMP2-012 (AID 982);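 note: cellular ATP by luciferase luminescence where a drop means cytotoxicity; cells exposed to compound for one day before reading; nearly all actives have a fitted effect of over 55% in size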
[15] = Cell Viability - LYMP2-024 (AID 988); note: nearly all actives have a fitted effect of over 60% in size
Summary of the method: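 Human lymphoblastoid cells (2500/well) in complete medium were preincubated 5 hr at 37 C, then exposed to compounds for 24 hr at 37 C. Intracellular ATP was read by CellTiter-Glo luminescence; AC50 from Hill-equation fits of concentration-response data.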

[16] = qHTS assay for small molecule disruptors of the mitochondrial membrane potential - 1 hr assay (AID 651754; calls by dose curve; note: nearly all actives have a fitted effect of over 35% in size)
Summary of the method: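 HepG2 cells, attached overnight at 37C, were exposed to compound or DMSO vehicle for 1 hr at 37C, 5% CO2, then stained with Mito-MPS dye for 30 min. Red aggregate versus green monomer fluorescence reports membrane potential.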

[17] = qHTS assay for small molecule antagonists of the retinoid-related orphan receptor gamma (ROR-gamma) signaling pathway - cell viability counter screen (AID 720652; active = well fitted curve in the direction sought with a large enough effect in the repeat runs; an effect the other way counts as inactive or inconclusive;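 note: CHO reporter cells with doxycycline-induced ROR-gamma expression; compound exposure lasted 16 hr before ATP read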)
Summary of the method: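 Counter screen in CHO cells carrying TET-inducible ROR-gamma and an ROR response element-luciferase reporter; cells plated 5 hr, compound pinned, doxycycline added, then 16 hr at 37 C. Viability read as intracellular ATP by CellTiter-Glo luminescence.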

[18] = Cell Viability - HUV-EC-C (AID 542); note: nearly all actives have a fitted effect of over 35% in size
Summary of the method: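 HUV-EC-C normal human vascular endothelial cells, 1000 cells/well, pre-incubated 5 hr at 37 °C, then exposed to compounds for 40 hr at 37 °C in complete medium. Viability measured as intracellular ATP by CellTiter-Glo luminescence; AC50 from Hill fits.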

[19] = Cell Viability - SH-SY5Y (AID 544); note: nearly all actives have a fitted effect of over 55% in size
Summary of the method: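 Human neuroblastoma SH-SY5Y cells (1500/well) in complete medium were exposed to compounds for 40 hr at 37 °C; intracellular ATP was then quantified by CellTiter-Glo luminescence after 20 min at room temperature. AC50 came from Hill-equation concentration-response fits.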

[20] = MultiTox-Fluor Cytotoxicity Assay - LYMP1-002 - Dead Cells (AID 960); note: nearly all actives have a fitted effect of over 60% in size
Summary of the method: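 Human lymphoblastoid cells (LYMP1-002), 2500/well in complete medium, were exposed to compounds for 16 hr at 37 C. Dead-cell protease activity was read as bis-AAF-R110 fluorescence (Ex/Em 485/520), normalized to DMSO and 15 uM tetraoctylammonium bromide; AC50 from Hill fits.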

CN1CCN(c2ncc3nc(-c4cn(C)c5ccccc45)c(=O)n(C[C@H]4CCCO4)c3n2)CC1
Potency [1]: inactive

CC(C)=CCCC(C)=CCCC(C)=CCCC=C(C)CCC=C(C)CCC=C(C)C
Potency [2]: inactive | Potency [3]: inactive

COc1ccc2[nH]cc(CCNc3ncnc4ccc(-c5cccc(C#N)c5)cc34)c2c1
Potency [1]: 0.0631 µM (active)

CC(=O)OC1CC2CCC1(C)C2(C)C (configuration not stated)
Potency [2]: inactive | Potency [3]: inactive

COc1cccc(-c2nc(N(C)C)c3ccccc3n2)c1
activity change, negative = inhibition [1]: 45.3% [at 2.29 µM] (inactive)

Cn1cc(-c2nc3cnc(N4CCNCC4)nc3n(C3CC3)c2=O)c2ccccc21
Potency [1]: 3.98 µM (active)

COCCn1c(=O)c(-c2cccs2)nc2cnc(N3CCNCC3)nc21
Potency [1]: 2 µM (active)

Cc1ncc(COP(=O)(O)O)c(C)c1O
Potency [2]: inactive | Potency [3]: inactive

CCCCCC/C=C\CCCCCCCC(=O)O
Potency [2]: inactive | Potency [3]: 14.1 µM (active)

C=CC(C)(CCC=C(C)C)OC(C)=O (configuration not stated)
Potency [4]: inactive | outcome [5]: inactive | max response [6]: -5.34% | outcome [7]: inactive | Potency [8]: inactive | activation [9]: -0.624% (inactive)

COc1ccc(/C=C/c2cc(OC)cc(=O)o2)cc1
Potency [10]: > 92 µM (inactive) | Potency [11]: inactive | Potency [12]: inactive | Potency [13]: inactive | Potency [14]: inactive | Potency [15]: inactive | Potency [4]: inactive | Potency [8]: 1.88 µM (active) | activation [9]: 1.78% (inactive) | Potency [16]: inactive | Potency [17]: inactive

CC1(C)C2CCC1(C)C(O)C2 (configuration not stated)
Potency [2]: inactive | Potency [3]: inactive

CCCCC/C=C/C/C=C/CCCCCCCC(=O)O
Potency [2]: inactive | Potency [3]: 4.47 µM (active)

CCCCCCCCCCCCCC(=O)O
Potency [10]: > 92 µM (inactive) | outcome [18]: inactive | Potency [19]: inactive | Potency [20]: inactive | Potency [13]: inactive | Potency [14]: inactive | Potency [15]: inactive | Potency [4]: inactive | outcome [5]: inactive | max response [6]: 12.8% and -5.45% | outcome [7]: inactive | Potency [8]: inactive | Potency [16]: inactive | Potency [17]: inactive

C=C(C)C1CC=C(C)C(O)C1 (configuration not stated)
Potency [10]: > 92 µM (inactive) | Potency [11]: inactive | outcome [18]: inactive | Potency [19]: inactive | Potency [12]: inactive | Potency [20]: inactive | Potency [13]: inactive | Potency [14]: inactive | Potency [15]: inactive | Potency [4]: inactive | outcome [5]: inactive | max response [6]: -1.36% | outcome [7]: inactive | activation [9]: -0.16% (inactive) | Potency [16]: inactive | Potency [17]: inactive

O=c1cc(-c2ccc(O)c(O)c2)oc2cc(O[C@@H]3O[C@@H](CO)[C@@H](O)[C@@H](O)[C@H]3O)cc(O)c12
Potency [1]: inactive

C=CCc1ccc(OC)c(OC)c1
Potency [11]: inactive | outcome [18]: inactive | Potency [19]: inactive | Potency [12]: inactive | Potency [20]: inactive | Potency [13]: inactive | Potency [14]: inactive | Potency [15]: inactive | outcome [5]: inactive | max response [6]: -12.6% and 4.43% | outcome [7]: inactive | Potency [8]: 33.5 µM (active) and inactive | activation [9]: -0.295% (inactive) and 0.286% (inactive) | Potency [16]: inactive | Potency [17]: inactive

C=CC(=C)CCC=C(C)C
Potency [10]: > 92 µM (inactive) | Potency [11]: inactive | outcome [18]: inactive | Potency [19]: inactive | Potency [12]: inactive | Potency [20]: inactive | Potency [13]: inactive | Potency [14]: inactive | Potency [15]: inactive | Potency [4]: inactive | max response [6]: 1.9% | outcome [7]: inactive | Potency [8]: inactive | activation [9]: -0.615% (inactive) | Potency [16]: inactive | Potency [17]: inactive

COc1cc(/C=C/c2ccccc2)oc(=O)c1
Potency [10]: > 92 µM (inactive) | outcome [18]: inactive | Potency [12]: inactive | Potency [20]: inactive | Potency [13]: inactive | Potency [14]: inactive | Potency [15]: inactive | outcome [5]: inactive | Potency [16]: inactive

O=C(O)c1ccccc1
Potency [10]: > 92 µM (inactive) | Potency [11]: inactive | outcome [18]: inactive | Potency [19]: inactive | Potency [12]: inactive | Potency [20]: inactive | Potency [13]: inactive | Potency [14]: inactive | Potency [15]: inactive | Potency [4]: inactive | outcome [5]: inactive | max response [6]: -9.66% | outcome [7]: inactive | Potency [8]: inactive | Potency [17]: inactive

CC1=C2[C@H](/C=C(\C)C(=O)O)CC[C@@H](C)[C@H]2CC1
Potency [11]: inactive | outcome [18]: inactive | Potency [19]: inactive | Potency [12]: inactive | Potency [20]: inactive | activation [9]: -1.71% (inactive) | Potency [17]: inactive
